# Test results from a collection of fitness landscapes (doi:10.1126/science.1257360).
# Whole data set: some 140,000 sequences, median “enrichment ratio after two sorts for PhoP signalling” near 0, cut for the highest 2% near 11. The sample holds the highest values, similar sequences and a random draw of the others, so the mix is not that of the screen.
# B1: PhoQ; a variant is named by its letters at X, in order, P23837 (parent)
# chain: MKKLLRLFFPLSLRVRFLLATAAVVLVLSLAYGMVALIGYSVSFDKTTFRLLRGESNLFYTLAKWENNKLHVELPENIDKQSPTMTLIYDENGQLLWAQRDVPWLMKMIQPDWLKSNGFHEIEADVNDTSLLLSGDHSIQQQLQEVREDDDDAEMTHSVAVNVYPATSRMPKLTIVVVDTIPVELKSSYMVWSWFIYVLSANLLLVIPLLWVAAWWSLRPIEALAKEVRELEEHNRELLNPATTRELTSLVRNLNRLLKSERERYDKYRTTLTDLTHSLKTPLXXLQXXLRSLRSEKMSVSDAEPVMLEQISRISQQIGYYLHRASMRGGTLLSRELHPVAPLLDNLTSALNKVYQRKGVNISLDISPEISFVGEQNDFVEVMGNVLDNACKYCLEFVEISARQTDEHLYIVVEDDGPGIPLSKREVIFDRGQRVDTLRPGQGVGLAVAREITEQYEGKIVAGESMLGGARMEVIFGRQHSAPKDE
# Variants of: B1
# Experiment: enrichment ratio after two sorts for PhoP signalling (ratio (wild type AVST 3.29)); higher = more functional
# Conditions: with PhoP (E. coli)
row,Variant,enrichment ratio
1,SFAC,≤ 0.25
2,MEAC,37.3
3,NIYV,≤ 0.25
4,IRLQ,≤ 0.25
5,HPHQ,≤ 0.25
6,QISV,≤ 0.25
7,SDLF,≤ 0.25
8,TCEE,≤ 0.25
9,MKWH,≤ 0.25
10,QAWW,≤ 0.25
11,QCDG,≤ 0.25
12,YQQR,≤ 0.25
13,KAAC,≤ 0.25
14,NQAC,≤ 0.25
15,FSAC,≤ 0.25
16,EQAC,≤ 0.25
17,TEAC,25.6
18,VEAC,0.99
19,SSAC,11.3
20,SQAC,13.4
21,KSAC,≤ 0.25
22,PWYS,≤ 0.25
23,WGDA,≤ 0.25
24,NQIK,≤ 0.25
25,DWSM,≤ 0.25
26,TQHP,≤ 0.25

row,Variant,enrichment ratio
1,TQTD,≤ 0.25
2,TQSF,7.45
3,LAQF,≤ 0.25
4,TQHF,16.2
5,TQQF,33.4
6,TQSM,23.3
7,TQMS,4.53
8,TQHI,3.97
9,TQHQ,13.8
10,RNSM,≤ 0.25
11,NYQY,≤ 0.25
12,NTGP,≤ 0.25
13,YRMS,≤ 0.25
14,FSKE,≤ 0.25
15,MTHL,7.87
16,PNLT,≤ 0.25
17,TPTL,≤ 0.25
18,SMDI,≤ 0.25
19,REVG,≤ 0.25
20,WQFM,≤ 0.25
21,PAAY,≤ 0.25
22,ENTT,≤ 0.25
23,GKMH,≤ 0.25
24,KCNH,≤ 0.25
25,LNPK,≤ 0.25
26,MECK,27.3

row,Variant,enrichment ratio
1,MEGM,≤ 0.25
2,MEWI,24
3,DPCV,≤ 0.25
4,MELS,9.24
5,DECI,≤ 0.25
6,MELA,≤ 0.25
7,MKCS,≤ 0.25
8,DECV,25.8
9,MERM,≤ 0.25
10,MECS,11.2
11,NECS,≤ 0.25
12,VHCY,≤ 0.25
13,MPCS,≤ 0.25
14,PKNK,≤ 0.25
15,PCQL,≤ 0.25
16,ICAL,0.516
17,STWD,≤ 0.25
18,TWLL,≤ 0.25
19,FYED,≤ 0.25
20,FVPW,≤ 0.25
21,NCRM,≤ 0.25
22,MEGD,≤ 0.25
23,MECA,3
24,MMCV,4.31
25,NECV,≤ 0.25
26,MECV,18.2

row,Variant,enrichment ratio
1,MECI,12.8
2,DNCI,≤ 0.25
3,VVVI,≤ 0.25
4,MDLY,≤ 0.25
5,TMFE,≤ 0.25
6,MWWC,≤ 0.25
7,SMGY,7.3
8,SMAG,11.3
9,SMAY,25.3
10,SMTG,5.2
11,SMVG,8.8
12,SMAT,7.92
13,SMAS,11.6
14,SMYI,≤ 0.25
15,SMGD,1.08
16,SMAI,13.5
17,SMRY,≤ 0.25
18,SMAN,6.01
19,HEDR,≤ 0.25
20,DAFY,≤ 0.25
21,QNHA,≤ 0.25
22,MIDS,≤ 0.25
23,PWKL,≤ 0.25
24,HVPL,≤ 0.25
25,VFFI,≤ 0.25
26,KESQ,≤ 0.25

row,Variant,enrichment ratio
1,HGIC,≤ 0.25
2,MKCM,≤ 0.25
3,KKCM,≤ 0.25
4,TKCM,46.1
5,HKCM,≤ 0.25
6,AKCM,15.6
7,AICM,6.05
8,SKKH,≤ 0.25
9,PYDF,≤ 0.25
10,MIQV,≤ 0.25
11,GAMG,≤ 0.25
12,FALI,15.1
13,RSLI,≤ 0.25
14,VSLI,14
15,ISLI,11.2
16,NSLI,4.88
17,FALS,8.07
18,MMLI,≤ 0.25
19,TSLI,11.8
20,ISLA,≤ 0.25
21,VSLA,0.756
22,ISLT,0.863
23,FALA,5.9
24,ENRC,≤ 0.25
25,VSCH,2.85
26,TYRA,≤ 0.25

row,Variant,enrichment ratio
1,DETW,≤ 0.25
2,WTDY,≤ 0.25
3,PCSF,≤ 0.25
4,NFAL,≤ 0.25
5,WRVV,≤ 0.25
6,FCLI,7.58
7,KSLI,≤ 0.25
8,FSLI,12.9
9,PMYI,≤ 0.25
10,KKIH,≤ 0.25
11,SCIH,1.7
12,TKIH,15.7
13,HKIH,≤ 0.25
14,SQIH,12.4
15,SDIH,2.15
16,GFSR,≤ 0.25
17,REWS,≤ 0.25
18,WQHV,≤ 0.25
19,ASQY,≤ 0.25
20,LLWC,≤ 0.25
21,LEFC,12.9
22,LEWC,17.6
23,LRWC,≤ 0.25
24,LEFA,1.62
25,LEFP,≤ 0.25
